# Data as given in PubChem BioAssay (NCI).
# About 83,000 compounds went through this panel and 20% of them were active in at least one assay; those are over-represented in the sample as a whole.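 Cells were grown in 96-well plates and exposed to the test compound at a single concentration for 48 hours; results are reported as percent growth, with values below 10 considered active.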 Values without a mark were called inactive. Calls of active or inactive are those of the source.
# Tested on: HL-60(TB) leukemia
# Experiment: NCI-60 one-dose screen, 48 h (100 = growth as untreated, 0 = no growth, -100 = all killed)
# Details: 10 µM unless noted
row,Structure (SMILES),growth
1,NNC(=O)Oc1c(Cl)cc(Cl)cc1[N+](=O)[O-],98.3%
2,CCCc1cc(CCC)n2nc(N)nc2n1,105%
3,O=S(=O)(O)c1cnccn1,95.3%
4,CCCCCCCCCCCCOc1ccccc1C=O,89.9%
5,COc1ccc(-c2conc2-c2ccccc2)cc1,15.1%
6,N#Cc1cc(-c2cc3ccccc3o2)oc1N,-49.3% (active)
7,CCC1(C(C)C)NC(=O)NC1=O (stereo not given),100%
8,CC(=O)n1cc(-c2c[nH]c3ccccc23)c(-c2ccc(Cl)cc2)n1,135%
9,O=C(/C=C/C(Cl)(Cl)Cl)Nc1ccc(Cl)cc1,34.5%
10,COc1ccc(-c2nc(SCC(C)C)nc(N/N=C(/C)c3ccc(OC)c(OC)c3)c2C#N)cc1,89.4%
11,C=C1CCC2C(C)(CO)C(O)CCC2(C)C1C/C=C1/C(=O)OCC1O/C=C/c1ccccc1 (stereo not given),7.31% (active)
12,Nc1nc(-c2ccnc(Cl)c2)nn1-c1nc2ccccc2s1,107%
13,C=C(C)[C@@H]1CC[C@]2(C(=O)N3CCN(C)CC3)CC[C@]3(C)[C@H](CC[C@@H]4[C@@]5(C)C/C(=C/c6ccco6)C(=O)C(C)(C)[C@@H]5CC[C@]43C)[C@@H]12,64.2%
14,CCOC(=O)c1ccc(NC(=O)Nc2ncc(Cl)cc2Cl)cc1,95.5%
15,CC1=CN2C(=NC3=C(CCCC/C3=C\c3ccccc3)C2c2ccccc2)S1 (stereo not given),102%
16,O=C(NNc1ccccc1)C1CCCN1 (stereo not given),9.36% (active)
17,CC1(C)OCC2OC3(C(=O)O)OC(C)(C)OC3C2O1 (stereo not given),98.2%
18,COc1ccc(OC)c(/C=C2\CCc3ccccc3C2=O)c1,16.9%
19,CCCc1cc(=O)oc2c3c(c4c(c12)OC(C)(C)C=C4)O[C@@H](C)[C@H](C)C3=O,48.3%
20,CC(=O)SC1CC(=O)C=C2CCC3C4CCC(=O)OC4(C)CCC3C21C (stereo not given),103%

row,Structure (SMILES),growth
1,CC(=O)Nc1ccc(C=Nc2ccc3ccccc3c2)cc1,107%
2,CCCCCCCCCCCCNc1ncnc2[nH]ncc12,74.4%
3,COc1cc(C2C(C#N)=C(N)OC3=C2C(=O)c2ccccc2C3=O)cc(OC)c1OC (stereo not given),15.2%
4,CC(C)(C)NCC(O)COc1c(Br)c(Br)c(Br)c2c1OC(C)(C)C2 (stereo not given),-59.3% (active)
5,O=C(Nc1cccc2cccnc12)c1cc(C(=O)c2ccc(Cl)cc2)n2ccc(-c3ccncc3)cc12,125%
6,O=C(CCC(=O)N(CCO)CCO)N(CCO)CCO,89%
7,COC(=O)C1=CCC(n2cnc3c(N)ncnc32)O1 (stereo not given),94%
8,O=[N+]([O-])c1cccc(N=NNc2cccc([N+](=O)[O-])c2)c1,79.9%
9,C#CC#CC#CC#CC#CC#CC#CC#CC[C@@H]1OC[C@H](COC(=O)O[C@@H](C(=O)O[C@H]2C[C@@]3(O)[C@@H](OC(=O)c4ccccc4)[C@@H]4[C@]5(OC(C)=O)CO[C@@H]5C[C@H](O)[C@@]4(C)C(=O)[C@H](OC(C)=O)C(=C2C)C3(C)C)[C@@H](NC(=O)c2ccccc2)c2ccccc2)O1,6.04% (active)
10,COc1ccc(C(=O)/C=C/c2cc(-c3ccc4c(c3)OCO4)n[nH]2)cc1OC,42.9%
11,C=NNc1ccccc1,117%
12,CCCc1cc(NC)nc(S(=O)(=O)CC)n1,127%
13,CCCN1[C@@H]2CC[C@H]1/C(=C\c1ccc(OC)c(OC)c1)C(=O)/C2=C/c1ccc(OC)c(OC)c1,20.5%
14,N#C/C(=C\c1cccc2cnccc12)n1nnc2cccc(F)c21,1.65% (active)
15,O=C(N/N=C/c1c(Cl)cccc1Cl)c1ccccc1Nc1ccnc(C(F)(F)F)c1,96.5%
16,C[C@@H]1C[C@H](N)C[C@H](c2ccncc2NC(=O)c2ccc(F)c(-c3c(F)cccc3F)n2)C1,-0.14% (active)
17,COc1ccc2nc(-c3ccc(OC)c(OC)c3)cc(-c3nnc(SCC(=O)Nc4ccc(/C(C)=N\O)cc4)n3-c3ccccc3)c2c1,26.3%
18,CCOc1ccc(Br)cc1/C=N\N=C\c1cc(Br)ccc1OCC,73.2%
19,Cc1ccc(N=CNN=C(N)N)cc1,87.9%
20,O=C(Nc1ccccc1N1CCCC1=O)c1oc2ccc(F)cc2c1-c1cnn(-c2ccccc2)c1,84.8% [50 µM]
